For orientation: AC50 means the midpoint of the concentration-response curve, whichever way the signal moves.

Calls of active or inactive are those of the source. Rule for the calls: active = hit-call score of the fitted dose curve at least 0.9, where 1 is the maximum; inactive = score below 0.9.

Sequence of human CK1delta CK1 Kinase, CSNK1D (gene 1453) (P48730 whole entry, looked up): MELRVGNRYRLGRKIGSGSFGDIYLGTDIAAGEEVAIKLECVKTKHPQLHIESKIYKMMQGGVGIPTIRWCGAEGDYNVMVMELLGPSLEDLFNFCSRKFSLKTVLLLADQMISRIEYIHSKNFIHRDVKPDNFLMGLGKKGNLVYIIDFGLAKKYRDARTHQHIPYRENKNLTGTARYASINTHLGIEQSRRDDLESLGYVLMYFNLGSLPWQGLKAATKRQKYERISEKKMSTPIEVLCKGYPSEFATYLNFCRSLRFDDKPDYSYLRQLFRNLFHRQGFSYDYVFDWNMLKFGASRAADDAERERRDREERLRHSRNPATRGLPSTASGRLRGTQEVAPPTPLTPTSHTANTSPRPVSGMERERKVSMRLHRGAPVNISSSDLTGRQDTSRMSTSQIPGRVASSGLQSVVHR

For the experiment, the target named is human CK1delta CK1 Kinase, CSNK1D (gene 1453) (UniProt P48730). The experiment is described as follows: ERF_TW_ENZ_hCSNK1D: Eurofins (ERF) Enzymatic Radiometric [10 uM ATP] Assay for human CK1delta CK1 Kinase. Here is the method:
ERF_TW_ENZ_hCSNK1D is a biochemical, single-readout assay that uses extracted gene-proteins in a cell-free assay. Measurements were taken 0.5 hour after chemical dosing in a 96-well plate. See CK1delta Human CK1 Kinase Enzymatic Radiometric Assay [10 uM ATP], Panlabs.ERF_TW_ENZ_hCSNK1D is an assay component calculated from the ERF_TW_ENZ_hCSNK1D assay. It is designed to measure enzyme activity using a type of enzyme reporter as detected by scintillation counting with radiometry technology.Data from the assay component ERF_TW_ENZ_hCSNK1D was analyzed at the assay endpoint, ERF_TW_ENZ_hCSNK1D, in the positive analysis fitting direction relative to DMSO as the negative control and baseline of activity. Using a type of enzyme reporter, loss-of-signal activity can be used to understand changes in enzymatic activity as they relate to gene CSNK1D. To generalize the intended target to other relatable targets, this assay endpoint is annotated to the kinase intended target family, where the subfamily is serine/threonine kinase.
CK1d (h) is incubated with 8 mM MOPS pH 7.0, 0.2 mM EDTA, 200 uM KRRRALS(p)VASLPGL, 10 mM MgAcetate and [gamma-33P]-ATP (specific activity and concentration as required). The reaction is initiated by the addition of the Mg/ATP mix. After incubation for 40 minutes at room temperature, the reaction is stopped by the addition of phosphoric acid to a concentration of 0.5%. […]
Consider `O=C(/C=C/c1ccc(O)cc1)CC(=O)/C=C/c1ccc(O)cc1`, for which the half-maximal activity concentration (AC50) is 1.66 µM (active).

The values are drawn from PubChem BioAssay AID2284062 (EPA ToxCast).
